The whole screen tested about 53,000 sequences, of which about 3,700 (7%) were called active. This excerpt belongs to a sample that is enriched for actives. Unmarked numbers belong to inactive results.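 How the source made its calls: active means gene knockdowns whose robust z-score for IL-1 alpha signal is at least 2 or at most -2, so actives lie on both sides; inactive means the rest.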

Here are results for 69 sequences from PubChem BioAssay AID1508600 (Functional Genomics Laboratory (NCATS/FGL), 2020).

This assay is described as follows: Components of the Cytosolic LPS Sensing Pathway: Gene Identification via Genome-wide siRNA Screen.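 Further: robust z of the log signal after scaling to non-targeting control siRNA wells of the plate.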 The conditions noted are these: RAW264.7 macrophages, IL-1a HTRF, actives lie on both sides, screened at 100 nM (by protocol), cells primed 5 h with Pam3CSK4 first. The method in brief:
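RAW264.7; siRNA 100 nM final, RNAiMAX, 48h 37 degrees C; Pam3CSK4 5 h; LipidA + TransIT-TKO 24 h; IL-1a HTRF; CellTiter-Glo viability; robust z vs negative-control median.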
On the technique in general: In TR-FRET formats the signal depends on donor and acceptor labels being close together.
With GGAGUUGAGCAAGACCAAGTT against Ccdc102a, the z-score is 0.628. For the sequence GGGCGAAGAUACAAGUGACTT against Tnp2, the z-score is -1.76. In the case of CCGGAGCUUUAUUGACACGTT against Rbm19, the z-score is 1.15. As for GCCACUCUUAGUGCUAACUTT against Tctn3, the z-score was -1.25.

Turning to GGCAGUGAAGAGAAGAAGUTT against Trub2, the z-score is -0.835. The value for GGUCAAGGAAUUAGUGAUUTT against Tctex1d1 was 0.398.

With GGAGCUGUAAAGGCUACAATT against Sulf2, the z-score was 4.14 (active). For GGCCACUGACCAUGAAGAATT against Gata2, the z-score is -0.289. As for GCCCAUUGAGUUUGAUUCATT against Itgav, the z-score was 1.57. GGAGUUUCACCAGAAGGCUTT against Ttc24: the z-score is 1.63.

Turning to GGAUGACUGUAAGUUACGGTT against Mast2, the z-score was -0.229.

CGGCAGAUGCAUUCAGGAUTT against Ccdc125: the z-score was 0.0172. The value for GGGCCUCCAUCCUACUAUGTT against Grina was 1.65. The value for GGAACAAAAACUGGUGCGCTT against Emilin2 was 2.07 (active); that for GAUGUCCUUCACCUUUGCCTT against Atp5d was -1.9. Consider GGCUUACGUGGUGUGCACUTT against Galr1, for which the z-score was 0.345. With GGACUUUAAAUGCAAUAUCTT against Trps1 the figure was -0.567; with CCGUUGACCUGAAAAGGAATT against Clic4, -0.0288.

Take GGACUACCGAACAAGAGAATT against Zfp318: the z-score was 0.241. For the sequence GGCAUUGAACAAGAAAGAATT against Mef2c, the z-score was -0.94.

CGAGAAGUGCUGACUCAAUTT against Map2k3os: the z-score was 0.563.

As for GGAAAUAUCCAAGAAUCCCTT against Bbs4, the z-score is -0.0724. GGGUUACAAUAACUGGACATT against Ggcx: the z-score is 2.32 (active).

Take GGGUUCUUUUAGGUUGUCATT against Ccdc85a: the z-score is -0.123.

Take GGGACGUAAAUCAAAUGAATT against P2ry12: the z-score is 0.096. Consider GCCUAAAAAAUCUCUGUGATT against Zswim3, for which the z-score is -2.77 (active). As for GCAUUCAUACAUGUAACAGTT against Wdr70, the z-score was 0.336. With GGUGAAGCAAAACGGAGGATT against H2-M10.1 the figure was 0.512; with CGAAUUAUGGCACCGUCAATT against P2rx7, -0.647. As for CGCUACGUCCAGUAUCACCTT against Tmem192, the z-score is -0.471. With GGAAGUAGCUUAUUGUUCUTT against Polr2b the figure was -2.69 (active); with GGAUGCUGACAACAUAUACTT against Plk3, -0.726. Take CGAACAGAAACAGUUAUUATT against Gbp2: the z-score was 1.01. For GGGAAUUACAGCACACAAUTT against Treml4, the z-score was -0.21. The value for GCGCAAUGAACGGUUCUACTT against Prepl was 3.96 (active). The value for GGGUUUCGCUAGAACCAUUTT against Plekhg5 was -0.541. In the case of GGGAUCCUUAAUAUUUUGATT against Dazap2, the z-score is 1.66. The value for GGAGCAUAUAUAGAAUUAGTT against Mrps22 was 3.01 (active). With GGAAAGAAUUGAAUACUCGTT against Gpr89 the figure was -0.279; with GCCAAGCUUAAGAACUUAATT against Oas3, 1.51. With GCAUGAGGAAAAAUCUUCATT against Neurod4 the figure was -0.158. With GGUGGAAGAAGAAAUUGUCTT against Tpd52l2, the z-score was -2 (active). As for GGAUGAGCAAGAAAUCCCUTT against Ccdc137, the z-score is -0.873. Take GCUCUAUGGAUCCUUGGAGTT against Zfp574: the z-score is 0.772. The value for GCAAAUUUAAGAGAAGUUGTT against Dse was -0.132; that for GGUCAUGAAAAUUAAAGCATT against 1110059G10Rik was -2.31 (active).

With GGAAAGUCAGGAUGAAUAUTT against Cst9, the z-score is 0.0511. In the case of GGUAUGGAUGAAGAACUAGTT against Pdhb, the z-score is 1.62. With GCACCUUCCAUCGGAAUGCTT against Tyw5 the figure was -0.269. With GGUGAAUACUUCAGAUACATT against Sult2b1 the figure was -0.362; with CGUUGUAUGCUAGUACUGATT against Olfr1501, -1.17. In the case of GGGACUGAAAUCUAUUUUGTT against Zfp217, the z-score is 2.16 (active). For GGACCAAGGAAUAUUUCCCTT against Serpinb9b, the z-score is -0.564. With CCCACUGGUGUACGUGAUCTT against Bdkrb2, the z-score is 2.21 (active). With GCCCUCAUUUGUCCUACAUTT against Arhgef2 the figure was 0.202; with GGGAGACAAUCGUUUUAGCTT against Tgfbi, 0.698; with GCGUAUUUUAUGGAUGAAATT against Nfkbiz, -2.42 (active).

On to CCAAGCUAUUGGCCCUGACTT against Defb38, for which the z-score was 0.251. Regarding GGCACUACUAAGAACCUUATT against Tmem69, the z-score was 0.728. For the sequence GCAAUUCAGCUUAUAAGCATT against Mterf2, the z-score was -2.79 (active). Regarding GGAGGUAUUAUCUGAAUUGTT against Utp14a, the z-score is 1.17. For CGUUCAUGUUGUAAGUAUCTT against Olfr1196, the z-score was 0.461. In the case of GGAGAUGAAAAGAGAAAUCTT against Cct6b, the z-score was 2.41 (active).

With CGUGGAAGAAAUAAUUAGGTT against Faap24, the z-score was 0.664. For the sequence GGGUGGACUGAAUGCUGAUTT against Qtrt1, the z-score is 0.665. The value for GGCAAGGAGGAUGACAAAATT against Rnf113a2 was 0.416; that for GGUUUGCAUAUCUCACCCUTT against Sirt6 was -2.38 (active); that for GGGCCAAGAGCUUCUUUGATT against Ahr was -1.46. The value for GGGUAUGGUUCUGUUGGCATT against Pxmp4 was -1.45.
